# Reference: the supplement of paper PMC5499739
# Whole data set: some 16,000 sequences, median “Z-score” near -0.37, cut for the highest 2% near 3.1. The full list was thinned out, with the highest values kept by preference.
# Tested on: RBM10 RRM1-ZnF-RRM2 (GST-tagged construct)
# Test: RNAcompete 7-mer binding Z-score; higher = stronger binding preference
# Protocol: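 RNAcompete: 20 pmol GST-tagged RBM10 RNA-binding constructs were incubated with a designed RNA pool of about 241,000 sequences up to 41 nt (1.5 nmol) on glutathione beads for 30 min at 4 °C and washed. Bound RNAs were identified by microarray hybridisation. Each RNA 7-mer is scored by a one-sided Z-score of its enrichment, computed over probes that contain the 7-mer within longer pool sequences.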
row,Sequence,RNAcompete 7-mer binding Z-score
1,AGGAUGC,0.887
2,ACGACGA,-0.384
3,GGGUGAG,4.12
4,UCAUACA,-0.464
5,AAAUGGA,3.34
6,CCGAUUG,-0.606
7,GCAAGGU,2.17
8,CGAAGUU,-0.235
9,AGGGUAU,3.41
10,AGGGUGG,3.88
11,AAAACGU,-0.0197
12,GCGGAGG,3.25
13,UGUAGAU,0.235
14,AGGAUGG,3.4
15,UGAGGAG,1.94
16,UGCGUGA,0.381
17,GUAUGGA,2.44
18,GCUCGUU,-0.577
19,GCCAGCA,-0.205
20,AUCUGAA,-0.643
21,CGCAAGG,0.341
22,GUAGUGA,1.1
23,ACUUUCU,-0.959
24,GGCAAAG,1.95

row,Sequence,RNAcompete 7-mer binding Z-score
1,UAACUAC,-0.551
2,GAGGGGG,2.83
3,UGGGGUC,2.62
4,UAAGGAA,1.66
5,UUUGGAU,-0.125
6,CUAACGA,-0.566
7,GGGUGAC,2.92
8,AAUGGAA,3.27
9,CGCGGGA,1.16
10,GGGGUAC,2.82
11,GUCAGUU,-0.289
12,CAUGGGA,2.16
13,UAAUGGA,1.64
14,GGUGGCA,2.34
15,UGGAAAG,2.78
16,AGGAAGA,1.64
17,AGGGUGC,2.43
18,GCACGCG,-0.0598
19,GGUAGGA,3.37
20,GAAGGCA,2.46
21,GAAAAGG,4.73
22,GAUGGUG,2.77
23,GGGUAAC,2.47
24,GGGAGGA,3.24

row,Sequence,RNAcompete 7-mer binding Z-score
1,CUUUCGC,-0.967
2,GGGUGGA,4.54
3,GACGGGA,2.3
4,UCGCGCA,-0.595
5,GUAAAAA,0.253
6,UUUGAGU,-0.213
7,UGGUGAU,0.727
8,AGUCGAC,0.00944
9,CUUCCAU,-0.799
10,UGUUGUU,-0.286
11,GAGGGCG,2.81
12,UGGGAUG,3.22
13,GGGUCUG,0.993
14,UAGGGAA,3.46
15,AAAAGGA,3.25
16,ACAAGGA,1.94
17,CCGUUAA,-0.77
18,AUGGAGA,2.59
19,UGGAUGC,0.778
20,GCGACGC,-0.253
21,UAAAGCC,-0.661
22,GGUUGGG,4.42
23,GCGCGGC,0.811
24,AGAUGGA,2.92

row,Sequence,RNAcompete 7-mer binding Z-score
1,CACGAAA,-0.366
2,ACGGGGU,3.8
3,AACGGGG,3.65
4,GGAAUGG,4.19
5,UAAGUCA,-0.0816
6,AAGAGGU,1.66
7,ACUAACG,-0.409
8,GGCAAGG,3.47
9,UGUAGAG,0.978
10,GGAUUGU,0.822
11,AGUUCAA,-0.311
12,GGGUUGG,4.05
13,UGAGCAU,-0.0634
14,UAGGCUA,0.392
15,UUCGGGA,0.734
16,AGAGGGU,2.21
17,UCGGGUC,0.512
18,UUUGAUG,-0.358
19,CGAAGCC,-0.449
20,UAGUGAC,0.21
21,AAGGCAA,1.95
22,UGUUUUU,-0.46
23,UCCAGCC,-0.799
24,AUGGGGA,4.23

row,Sequence,RNAcompete 7-mer binding Z-score
1,AAGGGUU,3.94
2,GCGGCUA,0.21
3,UAAGCCA,-0.712
4,GUGGGAU,3.57
5,ACGGAAC,0.785
6,UCGGCCG,-0.795
7,GGGCGAG,3.88
8,CUAGGGA,1.6
9,AGUCGCG,-0.0634
10,ACAAUCG,-0.173
11,CUUUUGA,-0.755
12,UUGGGGG,3.03
13,AUGGGCA,2.7
14,UGUGGUA,0.833
15,AGGCAGG,1.77
16,UUAGAGG,1.24
17,GUUAGGC,1.25
18,CGUAAAG,-0.0743
19,GAAGGUA,4.04
20,GCCGGGG,1.4
21,CUGUGGG,1.63
